Where “and” joins values, the source holds several entries; their conditions need not be identical. Equal entries are not always repeated. Results filed as inconclusive are left out. Calls of active or inactive are those of the source. Unless noted, calls follow the shape of the dose curve; as a rule, active = well fitted curve in the direction sought with a large enough effect; inconclusive = small, poorly fitted or top-dose-only effect, or another doubt; inactive = no such curve, though single readings can be large; an effect the other way counts as inactive or inconclusive.

Consider 14 molecules from PubChem BioAssay (NCATS).

Experiment [1] in a line: Validation of Assay for Modulators of Lamin A Splicing (AID 1459; active = well fitted curve in the direction sought with a large enough effect in the signal ratio; the % refers to the signal ratio;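 also: cells exposed to compound for two days before reading; 0% is about no effect; ratio rise marks activators and ratio drop marks inhibitors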). From the text:
Hutchinson-Gilford Progeria Syndrome (HGPS) is a pediatric premature aging disease caused by a spontaneous mutation in the lamin A/C (LMNA) gene. The mutation activates a cryptic splice site in the LMNA pre-mRNA which results in production of a pre-lamin A protein that cannot be processed properly. The mutant protein accumulates in the nucleus and negatively affects numerous cellular functions. Correction of the splicing defect in HGPS patient cells using a targeted oligonucleotide (exo11) leads to reversal of the cellular disease phenotypes. To identify small molecule modulators of aberrant LMNA splicing, a homogenous assay was constructed in HeLa cells that used a GFP containing minigene to report on correction of aberrant splicing in lamin A and a RFP (DsRed2) to report on cell viability, uniformity and nonspecific effects on the assay signal. This assay was adapted to laser-scanning microplate cytometry (Acumen, TTP Labtech) where miniaturization of the assay to a 1,536-well plate format was possible.
Bowen, W. P.; Wylie, P. G. Application of Laser-Scanning Fluorescence Microplate Cytometry in High Content Screening. Assay Drug Dev Technol 2006;4:209-221.
Scaffidi P, Misteli T. Reversal of the cellular phenotype in the premature aging disease Hutchinson-Gilford progeria syndrome. Nat. Med. 2005;11:440-445.
NCGC Assay Protocol Summary:
Reagents/Controls: Stable clones expressing DsRed2 and lamin A-EGFP were generated by Cell and Molecular Technologies in S3 HeLa cells.
HeLa cells were prepared for the assay when they were 70-90% confluent. The cells were counted and resuspended in Opti-MEM I (no phenol red; Gibco), 2% FBS, 1% penicillin/ streptomycin (Gibco) at concentration of 120 cells/uL concentration. The suspension was passed through a Falcon basket filter with pore size 40um (Beckton Dickson).
Control titrations: column […] 1536-well plate contained a sixteen point titration (1:2 dilutions) in duplicate of ancitabine (Sigma: A8598) beginning at 40 uM final concentration. Column 2 contained a sixteen point titration (1:2 dilutions) of cycloheximide beginning at 1.4 mM final concentration. Column 3 contained ancitabine at 40 uM and column 4 contained was the vehicle control (0.5% DMSO final concentration).
5 uL of HeLa cells were plated in Aurora LoBase black clear bottom (cyclic-olefin polymer) 1536-well plates at a final density of 600 cells/well. Controls and library compounds were added with a 1536-well pin array using the Kalypsys pin-tool. The plates were then incubated for 48 hrs in a cell-culture incubator (37 °C; 5% CO2, 98% humidity). Following incubation the plates were read on the Acumen Explorer using the 488 nm laser. Data was collected on objects between 10 and 100 um in size. Cell objects were defined by a 15 um width x 10 um depth filter. The ratio of the total object intensity in PMT1 (500-530 nm emission; GFP) over PMT3 (575-640 nm emission; RFP) was calculated for analysis.
Keywords: NIH Roadmap, MLSCN, MLI, MLSMR, qHTS, NCGC, lamin A, Progeria, RNA splicing.

In experiment [2] the target is DNA repair nuclease/redox regulator APEX1 (Homo sapiens) (UniProt P27695). Description: qHTS Validation Assay for Inhibitors of the Human Apurinic/apyrimidinic Endonuclease 1 (APE1) (AID 1705;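 also: TAMRA fluorescence gain over two minutes as APE1 cuts a quenched THF abasic duplex; % is scaled to controls: 0 for no effect and ±100 for the full control effect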). Put shortly:
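Activity read as rising fluorescence (598 nm emission, 525 nm excitation) from incision of a TAMRA/BHQ-2 duplex carrying a THF abasic site (50 nM). Compound and enzyme sat 15 min at RT before substrate start; signal change between first and third 60-s reads.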

Experiment [3] is described as follows: qHTS Assay for Lipid Storage Modulators (AID 1519; calls by dose curve; as to activity change, negative = inhibition: % is scaled to controls: 0 for no effect and ±100 for the full control effect). As to conditions: Drosophila S3 cells, BODIPY lipid droplet/cell ratio, laser cytometry, cells loaded with oleic acid. Put shortly:
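Cells seeded at 5,000 per well were treated with compounds over a concentration series and loaded with oleic acid (400 uM, as added). Lipid droplet fluorescence (488 nm excitation, 500-530 nm channel) was read by laser-scanning cytometry and normalized to 20 uM Triacsin C.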

Experiment [4] deals with Alpha-galactosidase A (Homo sapiens) (UniProt P06280). In words: Counterscreen for Glucocerebrosidase Inhibitors: qHTS Assay for Human alpha-Galactosidase at pH 4.5 (AID 992). Also: 0% is about no effect. The method in brief: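 Fluorogenic 4-MU alpha-D-galactoside (80 uM) hydrolysis, 2 nM enzyme, pH 4.5 citrate buffer + 0.005% Tween-20; 20 min RT; NaOH/glycine pH 10 stop; Ex365/Em440. Compounds titrated 0.7 nM–77 uM; Hill-equation AC50.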
Chain of Alpha-galactosidase A (Homo sapiens) (P06280 whole entry, looked up): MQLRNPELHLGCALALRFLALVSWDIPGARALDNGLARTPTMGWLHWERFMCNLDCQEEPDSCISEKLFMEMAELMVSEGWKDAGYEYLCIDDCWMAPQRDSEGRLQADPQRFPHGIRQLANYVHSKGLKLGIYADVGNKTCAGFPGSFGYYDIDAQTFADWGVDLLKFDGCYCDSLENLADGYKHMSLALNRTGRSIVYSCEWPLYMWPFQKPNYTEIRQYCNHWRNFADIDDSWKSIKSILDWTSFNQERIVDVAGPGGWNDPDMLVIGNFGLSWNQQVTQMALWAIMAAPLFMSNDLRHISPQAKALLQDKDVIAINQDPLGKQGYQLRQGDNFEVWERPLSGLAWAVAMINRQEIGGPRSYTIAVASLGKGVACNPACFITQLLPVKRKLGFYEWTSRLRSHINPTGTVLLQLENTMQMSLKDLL

Experiment [5] addresses alpha-glucosidase (Oryza sativa, rice) (UniProt Q653V4). In words: Counterscreen for Glucocerebrosidase Inhibitors: qHTS Assay for Rice alpha-Glucosidase at pH 5.0 (AID 997).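 Also: 0% = full activity with enzyme and -100% = basal without enzyme.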 The method in brief: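 Endpoint fluorogenic assay at pH 5.0: compounds (0.7 nM to 77 uM) titrated against 4 nM rice enzyme and 400 uM 4-MU-alpha-glucoside for 20 min at room temperature; NaOH/glycine stop, read ex 365/em 440 nm, Hill-fitted AC50.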

In experiment [6] the target is Alpha-galactosidase (Coffea arabica) (UniProt Q42656). In words: Counterscreen for Glucocerebrosidase Inhibitors: qHTS Assay for Coffee Bean alpha-Galactosidase at pH 5.9 (AID 998).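 Also: plate controls were uninhibited enzyme for no effect and no-enzyme basal signal for full effect.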 The method in brief: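 Fluorogenic 4-MU substrate hydrolysis, 80 uM substrate and 2 nM coffee bean alpha-galactosidase, pH 5.9 citrate buffer, 20 min at room temperature, then NaOH/glycine stop. Titration 0.7 nM–77 uM, normalized to no-enzyme and enzyme controls, AC50 via Hill equation.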
Chain of Alpha-galactosidase (Coffea arabica) (Q42656 whole entry, looked up): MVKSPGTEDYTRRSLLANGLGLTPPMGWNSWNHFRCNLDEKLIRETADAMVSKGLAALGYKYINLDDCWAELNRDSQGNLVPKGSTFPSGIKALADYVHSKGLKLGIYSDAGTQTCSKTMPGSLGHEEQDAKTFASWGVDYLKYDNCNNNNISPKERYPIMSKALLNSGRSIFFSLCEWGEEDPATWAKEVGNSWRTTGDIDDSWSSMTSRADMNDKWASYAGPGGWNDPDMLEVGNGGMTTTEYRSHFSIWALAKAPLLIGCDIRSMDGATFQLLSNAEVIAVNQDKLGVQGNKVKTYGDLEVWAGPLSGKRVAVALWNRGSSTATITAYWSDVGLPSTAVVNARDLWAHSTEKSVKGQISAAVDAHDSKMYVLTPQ

Experiment [7] can be described thus: Cell Viability - LYMP1-002 - Assay at 24 hr (AID 993). Also: % is scaled to controls: 0 for no effect and ±100 for the full control effect. Put shortly:
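Acute toxicity is measured as concentration-dependent loss of cellular ATP in a human lymphoblastoid line (Coriell LYMP1-002) after 24 h treatment in complete medium. ATP is quantified by luciferase luminescence and AC50 derived by Hill modelling.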

A short description of experiment [8]: Cell Viability - LYMP1-002 - Assay at 40 hr (AID 994). Also: potency is read from the fitted curve at half-maximal effect; nearly all actives have a fitted effect of over 60% in size. Put shortly: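 Cells are plated at 2500 per well and rested 5 hr at 37 C. Compounds are added and incubated 40 hr at 37 C. CellTiter-Glo reagent is added for 30 min at room temperature before luminescence is read.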
Where [9] appears, read: measured here: cell count channel max response.
[10] abbreviates: measured here: lipid channel max response.

Chain of DNA repair nuclease/redox regulator APEX1 (Homo sapiens) (P27695 whole entry, looked up): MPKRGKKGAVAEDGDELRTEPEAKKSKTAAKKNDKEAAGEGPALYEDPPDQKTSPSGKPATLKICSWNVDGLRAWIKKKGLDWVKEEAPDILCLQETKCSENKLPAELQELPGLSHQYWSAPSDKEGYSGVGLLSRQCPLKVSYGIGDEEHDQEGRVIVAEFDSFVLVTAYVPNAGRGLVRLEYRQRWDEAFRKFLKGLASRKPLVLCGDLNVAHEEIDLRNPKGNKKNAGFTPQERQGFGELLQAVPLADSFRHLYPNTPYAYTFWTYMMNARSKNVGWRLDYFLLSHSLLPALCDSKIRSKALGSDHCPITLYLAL

Turning to `O=C1NCN(c2ccccc2)C12CCN(CC1COc3ccccc3O1)CC2` (stereo unspecified), the call in experiment [1] and in experiment [2] was inactive.

With `Cc1cc2c(C(C)C)c(O)c(O)c(C=O)c2c(O)c1-c1c(C)cc2c(C(C)C)c(O)c(O)c(C=O)c2c1O`, in experiment [3] (at 57.5 µM (top of the series)), the activity change, negative = inhibition is -15.2% (inactive). The max response in experiment [3] (setting [9]) is -14.5%; in experiment [3] (setting [10]), -19.7%.

As for `Cc1cccc(C)c1NC1=NCCCS1`, the molecule was classed as inactive in experiment [4], in experiment [5], in experiment [6], in experiment [1] and in experiment [2]. In addition, the activity change, negative = inhibition is 0.794% (inactive) in experiment [3] (at 25.7 µM (top of the series)) and 0.68% (inactive) in experiment [3] (at 57.5 µM (top of the series)). The max response was 4% and -18.4% in experiment [3] (setting [9]); 4.95% and -18.3% in experiment [3] (setting [10]).

In the case of `CC(C)=CCOc1c2occc2cc2ccc(=O)oc12`, the activity change, negative = inhibition in experiment [3] (at 57.5 µM (top of the series)) is 17.7% (inactive). Besides, the max response was determined as 5.47% in experiment [3] (setting [9]) and 25.6% in experiment [3] (setting [10]).

Take `c1ccc2c(c1)OCC(C1=NCCN1)O2` (stereo unspecified): the outcome in experiment [2] was inactive.

`c1ccc(C2CC2)c(OCC2=NCCN2)c1`: the molecule was classed as inactive in experiment [4], in experiment [5], in experiment [6] and in experiment [2]. Besides, in experiment [3] (at 57.5 µM (top of the series)), the activity change, negative = inhibition was 8.25% (inactive). The max response came out at 15.2% in experiment [3] (setting [9]) and 26.1% in experiment [3] (setting [10]).

For `Cc1ccc(S(=O)(=O)N[C@@H](CCCCN)C(=O)CCl)cc1`, the molecule was classed as inactive in experiment [4], in experiment [5], in experiment [6] and in experiment [2]. For the same molecule, the activity change, negative = inhibition in experiment [3] (at 57.5 µM (top of the series)) is -0.107% (inactive). Further, the max response was 1.11% in experiment [3] (setting [9]) and 0.09% in experiment [3] (setting [10]).

On to `CN(C)CCN(C)CCc1ccc(Cl)c(Cl)c1`, for which the activity change, negative = inhibition in experiment [3] (at 57.5 µM (top of the series)) was -1.09% (inactive). Also, the max response amounted to 4.07% in experiment [3] (setting [9]) and 4.59% in experiment [3] (setting [10]).

With `COc1ccccc1N1CCNCC1`, the molecule was classed as inactive in experiment [4], in experiment [5], in experiment [6], in experiment [1] and in experiment [2].

Turning to `CCn1cc(C(=O)O)c(=O)c2ccc(C)nc21`, the outcome in experiment [4], in experiment [5], in experiment [6], in experiment [1] and in experiment [2] was inactive. Besides, the activity change, negative = inhibition in experiment [3] (at 25.7 µM (top of the series)) is 1.82% (inactive). Also, the max response in experiment [3] (setting [9]) came out at 0.0975%; in experiment [3] (setting [10]), 0.934%.

Turning to `Clc1ccc(COC(Cn2ccnc2)c2ccc(Cl)cc2Cl)cc1` (stereo unspecified), in experiment [7], the Potency entry is “inactive”. Also, the Potency in experiment [8] is 50.1 µM (active). Besides, the activity change, negative = inhibition in experiment [3] (at 57.5 µM (top of the series)) was -5.83% (inactive). The values for the max response in experiment [3] (setting [9]) and in experiment [3] (setting [10]) were -16.9% and -20.8%, respectively.

Regarding `Fc1ccc(C(OCCN2CCN(CCCc3ccccc3)CC2)c2ccc(F)cc2)cc1`, the outcome in experiment [4], in experiment [5], in experiment [6] and in experiment [2] was inactive. Besides, the activity change, negative = inhibition in experiment [3] (at 25.7 µM (top of the series)) was -2.3% (inactive). The max response in experiment [3] (setting [9]) was -18.7%; in experiment [3] (setting [10]) it was -16.6%.

Consider `CNCCC(Oc1ccc(C(F)(F)F)cc1)c1ccccc1` (stereo unspecified), for which, in experiment [3] (at 57.5 µM (top of the series)), the activity change, negative = inhibition was 1.75% (inactive). Also, the max response in experiment [3] (setting [9]) was -0.474%; in experiment [3] (setting [10]), 3.92%. The result in experiment [2] was inactive.

In the case of `CN1C[C@H](CNC(=O)OCc2ccccc2)C[C@@H]2c3cccc4c3c(cn4C)C[C@H]21`, the result in experiment [4], in experiment [5], in experiment [6] and in experiment [2] was inactive. Further, the activity change, negative = inhibition in experiment [3] (at 57.5 µM (top of the series)) was 1.3% (inactive). For the same molecule, the max response in experiment [3] (setting [9]) was -34%; in experiment [3] (setting [10]) it was -33%.
